# This is a sample that favours compounds with a hit; in the whole collection about 8% have one here.
# HT1080 IDH1KD tx – qHTS for induction of synthetic lethality in tumor cells producing 2HG: qHTS for the HT-1080-IDH1KD cell line. Potency, µM (titrated, usually from 46.1 µM), for inactives: at the top dose activity, negative = toxicity, actives largely listed as cytotoxic. 2% of 360,000 active. HT-1080 IDH1 knockdown viability, ATP luminescence, 48 h;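 note: 0% = DMSO wells and -100% = cell-free medium wells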
#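 HT-1080-IDH1KD cells (IDH1 knocked down), 750/well in RPMI with 5% FBS, treated with compound 48 h at 37 degrees C. Viability by CellTiter-Glo luminescence, normalised to DMSO and no-cell wells; concentration-response curves classed.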
# KB-V1 cytotox – qHTS assay for MDR1-selective chemotherapeutics: Primary screen using the drug-selected MDR subline cells KB-V1 | AID 1347076, 2019 | Potency, µM (highest dose often 46.1 µM), hits mostly cytotoxic | 3.4% of 400,000 active | KB-V1 MDR cells viability, CellTiter-Glo, 72 h; note: % is set by controls: 0 for no effect and ±100 for the full control effect; nearly all actives have a fitted effect of over 60% in size
#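 Cytotoxicity via CellTiter-Glo luminescence after 72 h compound exposure at 37 degrees C. Cells: drug-selected KB-V1 line, DMEM phenol-red free plus 10% FBS. Compounds tested at multiple concentrations; normalized data fitted to concentration-effect curves.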
# SW480 rereplic – A quantitative high throughput screen for small molecules that induce DNA re-replication in SW480 colon adenocarcinoma cells; SW480 DNA re-replication, Hoechst DNA content imaging, 48 h; Potency, µM (doses to about 46.1 µM), for the others: top-dose re-replication activation, hits mostly activators; 1.8% of 340,000 active; AID 624297, 2012; note: % of control where 0% means no effect; nearly all actives have a fitted effect of over 55% in size
#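 Image-based DNA-content assay: after two days of treatment, nuclei were labelled with the DNA dye Hoechst and imaged, and hits were compounds raising the count of nuclei showing high fluorescence intensity.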
# KB-3-1 cytotox – qHTS assay for MDR1-selective chemotherapeutics: Primary screen using the parental adenocarcinoma cell KB-3-1 | KB-3-1 viability, CellTiter-Glo ATP luminescence, 72 h | Potency, µM (doses to about 46.1 µM), most hits filed as cytotoxic | 1.4% of 400,000 active; note: % is set by controls: 0 for no effect and ±100 for the full control effect; nearly all actives have a fitted effect of over 60% in size
#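 Cytotoxicity measured as CellTiter-Glo luminescence after 72 h at 37 C. Compound titrations were pinned onto drug-naive KB-3-1 parental adenocarcinoma cells grown in DMEM with 10% FBS, and normalized data fitted to concentration-response curves.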
# MCF10A rerep – A quantitative high throughput screen for small molecules that induce DNA re-replication in MCF 10a normal breast cells; 2.9% of 350,000 active; Potency, µM (doses to about 46.1 µM), inactives show top-dose activity, positive = re-replication, most hits filed as activators; MCF 10A DNA re-replication, Hoechst nuclear intensity, 48 h; AID 624296, 2012; note: % of control where 0% means no effect; nearly all actives have a fitted effect of over 50% in size
# HT1080-NT tox – qHTS for induction of synthetic lethality in tumor cells producing 2HG: qHTS for the HT-1080-NT fibrosarcoma cell line | HT-1080-NT fibrosarcoma viability, CellTiter-Glo ATP luminescence, 48 h | Potency, µM (titrated, usually from 46.1 µM), inactives show at the highest dose activity, negative = less viability, hits mostly cytotoxic | 1.6% of 360,000 active | AID 686970, 2013;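 note: NT is the 2HG producing partner of a matched IDH1 knockdown line; 0% = DMSO-treated cells and -100% = media-only wells without cells; nearly all actives have a fitted effect of over 55% in size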
#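 Luminescent CellTiter-Glo readout after 48 hours of compound exposure at 37 degrees C defined viability of HT-1080-NT cells. Activity was normalized to DMSO wells and cell-free media wells; concentration-response curves were fitted and assigned curve classes.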
# * = called active by the depositor; i = inactive; ? = inconclusive; · = no result given; [ ] = dose if it differs, or a comment. Calls come from the whole dose curve; as a rule, active = well fitted curve in the direction sought with a large enough effect; inconclusive = small, poorly fitted or top-dose-only effect, or another doubt; inactive = no such curve, though single readings can be large; an effect the other way counts as inactive or inconclusive. Potency is the fitted concentration of half-maximal effect.
SMILES,HT1080 IDH1KD tx,KB-V1 cytotox,SW480 rereplic,KB-3-1 cytotox,MCF10A rerep,HT1080-NT tox
Cc1cccc(NC(=O)Cn2ccn(-c3ccc4c(c3)OCCO4)c(=O)c2=O)c1,5%,?,-3%,i,3%,7%
CCOC(=O)c1cnc2nc(NCc3cccc(Br)c3)[nH]n2c1=O,·,i,·,i,·,·
O=C(c1ccc(Br)cc1)c1cc([N+](=O)[O-])ccc1N1CCCCC1,2.1µM*,?,?,1µM*,?,1.8µM*
O=C(Cc1ccc(Cl)cc1)Nc1ccccc1N1CCN(C(=O)c2ccccc2)CC1,-30%,?,?,i,18µM*,-16%
COc1ccc(CN2C(=O)C(C)Nc3ncnc(N4CCN(c5ccccc5)CC4)c32)cc1 (stereo not given),-4%,i,15%,i,8%,-5%
O=C(N/N=C/c1ccco1)c1cc(-c2ccc3ccccc3c2)n[nH]1,?,i,23µM*,i,7.9µM*,?
O=C(c1c(F)cccc1F)N1CCCC(c2nc(-c3ccc(Cl)cc3)no2)C1 (stereo not given),-19%,?,-10%,18µM*,?,-25%
COc1ccc(-c2cc(N)n(S(=O)(=O)c3c(F)c(F)c(F)c(F)c3F)n2)cc1OC,4µM*,9.2µM*,?,10µM*,?,7.1µM*
CCOCCOC(=O)Cn1cnc2scc(-c3ccc(C)cc3)c2c1=O,4%,i,-44%,i,-12%,2%
Cc1nc(-c2ccc(S(=O)(=O)Nc3ccc(C)c(N(C)C)c3)cc2)co1,·,?,·,18µM*,·,·
O=C(CCC(=O)Nc1ccc(Cl)cc1Cl)N/N=C/c1ccc([N+](=O)[O-])o1,?,?,4.6µM*,?,?,?
CCOC(=O)[C@]12CCCC=C1N(CCc1ccc(OC)c(OC)c1)C(=O)[C@H](CC(=O)NCCc1ccccc1OC)C2,-20%,13µM*,·,i,·,-18%
Cc1ccc(C)c(N2CCN(C(=O)c3ccc(CS(=O)(=O)c4ccccc4C)o3)CC2)c1,10µM*,?,?,?,?,?
NC(=O)CSc1nc(C23CC4CC(CC(C4)C2)C3)nc2ccccc12,-1%,i,3%,i,?,-2%
Cc1cccc(NC(=O)c2sc(-n3nc(C)c(Cc4ccc5c(c4)OCO5)c3C)nc2C)c1C,·,?,·,i,·,·
COc1cc(C(CC(=O)Nc2cc(C)ccc2C)N2Cc3ccccc3C2=O)cc(OC)c1OC (stereo not given),·,i,·,i,·,·
CC(=O)Nc1ccc(NC(=O)c2cnn(-c3ccccc3)c2C2CCN(C(=O)OC(C)(C)C)CC2)cc1,·,i,·,i,·,·
COc1cc(NC(=O)C(CC(C)C)NS(=O)(=O)c2ccc3c(c2)CCCC(=O)N3)cc(OC)c1 (stereo not given),·,?,·,i,·,·
Cc1ccc(C)c(NC(=O)CCOc2ccccc2)c1,3%,i,-3%,i,0%,2%
C/C(=N\NC(=O)c1ccc(O)cc1)c1ccc(N2CCOCC2)cc1,-11%,i,-6%,i,4%,1%
CN(Cc1ccccc1)S(=O)(=O)c1ccc(Cl)c(C(=O)N2CCC2)c1,-1%,16µM*,2%,i,18%,-3%
COc1ccccc1-c1ccc(Nc2cccc(C(C)=O)c2)nn1,-25%,13µM*,8%,i,16%,-2%
CCOc1cc(/C=N/Nc2nc3ccccc3[nH]2)cc(Br)c1OCC(=O)N(C)C,?,?,2%,?,?,?
Cc1cc(C)cc(NS(=O)(=O)c2ccc3[nH]cc(C(=O)NCc4ccco4)c(=O)c3c2)c1,5.2µM*,i,17%,7.3µM*,7%,2.6µM*
CCC(=O)N1c2ccccc2C(C)(c2ccccc2)CC1(C)C (stereo not given),·,i,·,i,·,·
SMILES,HT1080 IDH1KD tx,KB-V1 cytotox,SW480 rereplic,KB-3-1 cytotox,MCF10A rerep,HT1080-NT tox
CC1(C)Cc2ccccc2-c2nnc(SCC(=O)N3CCN(c4ccccc4)CC3)n21,?,2.3µM*,6%,12µM*,28%,-30%
CC1CCN(S(=O)(=O)c2cn(CC(=O)N3CC(C)CC(C)C3)c(=O)c3ccccc23)CC1 (stereo not given),-10%,1.3µM*,-2%,i,-2%,1%
CCN1CCN(c2nc(N)c([N+](=O)[O-])c(Nc3cccc(C)c3)n2)CC1,4%,3.3µM*,-1%,?,11%,3%
O=C(Nc1ccc(-c2cscn2)cc1)C1CCCN(Cc2ccccc2)C1 (stereo not given),?,i,29µM*,?,?,?
COc1cccc(-n2cnc3sc(C)c(C)c3c2=O)c1,-1%,21µM*,-3%,i,-1%,-1%
COc1ccc(CCNC(=O)c2ccc3c(c2)ncn3-c2ccc(C(C)C)cc2)cc1OC,·,?,·,i,·,·
CSc1cccc(NC(=O)/C=C/c2cccc(Cl)c2)c1,-15%,18µM*,-60%,?,10%,-16%
COc1ccc(-c2ncccc2O)cc1,11%,i,2%,i,-2%,14%
CN1CCN(c2ccc([N+](=O)[O-])cc2C(=O)c2ccc(Br)cc2)CC1,15µM*,4.1µM*,3.7µM*,2.9µM*,?,13µM*
C/C(=N/NC(=O)C1CCN(S(=O)(=O)c2ccc(C)cc2)CC1)c1cccc([N+](=O)[O-])c1,-3%,23µM*,-2%,i,4%,10%
CC1(C)NC(=O)N(CCOCCOc2ccc3ccccc3c2Br)C1=O,?,21µM*,-1%,i,11%,-16%
CC(=O)Nc1ccc(CNc2nc(NC(C)C)nc3cc(-c4ccccc4)sc23)cc1,?,21µM*,·,?,·,?
Cc1ccc(-c2nc3ccccc3o2)cc1NC(=S)NC(=O)c1cc2ccccc2o1,?,i,?,8.2µM*,8%,?
CN(CC(=O)Nc1ccc(Cl)c(C(F)(F)F)c1)C(=O)COc1cccc2cccnc12,-6%,i,·,i,·,-2%
Cc1ccc(-c2nc3ncccc3o2)cc1NC(=O)c1ccc([N+](=O)[O-])o1,?,18µM*,2.1µM*,?,2.3µM*,?
CCn1c(CN2CCC(C)CC2)nc2cc(S(=O)(=O)N3CCCCC3)ccc21,0%,?,·,i,·,1%
COCCCn1c(=O)c2sccc2n2c(CCCC(=O)NCc3cccc(OC)c3)nnc12,-2%,i,-10%,i,9%,-1%
COc1cc(NC(=O)c2cc(-c3ccc4c(c3)OCO4)on2)cc(OC)c1OC,5.8µM*,?,-25%,i,19%,8.2µM*
